The panel holds about 83,000 compounds, 20% with a hit somewhere; the sample as a whole holds those more often.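 How to read the values: 0–100, growth inhibition (40 = 60% inhibited); 0, no net growth; -100 to 0, cell death (-40 = 40% of starting cells died; -100 = all dead).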 A number with no mark means an inactive call. The source made the active and inactive calls. The calls were made as follows: active = growth percent below 10; inactive = the rest.
tested on: IGROV1 ovarian; test: NCI-60 one-dose screen, 48 h (100 = growth as untreated, 0 = no growth, -100 = all killed); details: 10 µM unless noted

**Q.** For `CC12CC[C@@H]3[C@]4(C)COC(c5cn[nH]c5-c5ccc(Cl)cc5)O[C@@H]4CC[C@@]3(C)[C@@H]1CC(C1=CCOC1=O)O2` (stereo partly drawn), which growth is on record?
**A.** Its growth is 51%.

**Q.** `S=c1c2ccccc2nc2n1CCc1c-2[nH]c2ccccc12` was tested. Which growth did it give?
**A.** Its growth is 48.2%.

**Q.** With `CCCCSc1nc(NCCc2c[nH]c3ccccc23)c(C#N)c(-c2ccccc2)n1` as the compound, how does the growth read?
**A.** Its growth is 96%.

**Q.** For `CC(C)c1sc(NC(=O)c2cc(NC(=O)c3cc(NC(=O)c4cscn4)cn3C)cn2C)nc1C(=O)NCCCN(C)C`, which growth is on record?
**A.** The growth was 13.3%.

**Q.** For `CC(=O)Nc1ccc(-n2cnc3ccc(-c4ccc(O)cc4)cc32)cc1`, which growth is on record?
**A.** Its growth is 27.2%.

**Q.** With `Cc1ccc(NCC(=O)Cn2cc(COc3ccc(C=Nc4cnc5ccccc5c4)cc3)nn2)cc1` as the compound, how does the growth read?
**A.** Its growth is 112%.

**Q.** With `Cc1ccc([C@H]2C(C(=O)c3ccc(Cl)cc3)C3(N[C@@H]2c2ccccc2)C(=O)Nc2ccc(Br)cc23)cc1` (stereo partly drawn) as the compound, how does the growth read?
**A.** Its growth is 60.1%.

**Q.** With `Cn1cc(-c2nnc(N)nc2-c2c[nH]c3ccc(Br)cc23)c2cc(Br)cnc21` as the compound, how does the growth read?
**A.** Its growth is 46.4%.

**Q.** `O=C(c1ccccc1)c1ccc2nc(-c3ccc(F)cc3)[nH]c2c1` was tested. Which growth did it give?
**A.** Its growth is 45.9%.

**Q.** With `COc1ccc(-c2nc(SCC(C)C)nc(NCCc3c[nH]c4ccccc34)c2C#N)cc1` as the compound, how does the growth read?
**A.** The growth was 101%.

**Q.** With `S=C(Nc1ccccc1)Nc1ccc(OCc2nc3ccccc3[nH]2)cc1` as the compound, how does the growth read?
**A.** Its growth is 56.3%.

**Q.** `O=C(/C=C/Nc1ccc(Cl)cc1)c1ccc2c(c1)Nc1ccccc1S2` was tested. Which growth did it give?
**A.** The growth was 39.5%.

**Q.** Which growth does the source give for `COc1ccc(C(=O)/C=C/c2ccc(OCc3ccc(F)cc3)c(OC)c2)cc1OC` here?
**A.** Its growth is 17.5%.

**Q.** `COc1c(F)ccc(C(=O)Nc2ccc3nc(NC(=O)C4CCCN(S(=O)(=O)c5cccc(C(F)(F)F)c5)C4)sc3c2)c1F` (stereo not drawn) was tested. Which growth did it give?
**A.** Its growth is 77.5%.

**Q.** For `Cn1cc(-c2cc(N)n3nc(-c4c[nH]c5ccccc45)cc3n2)c2cccnc21`, which growth is on record?
**A.** The growth was 28.1%.

**Q.** Which growth does the source give for `Cc1ccc(C(=O)CSc2nc3ccc(C)cc3c(=O)n2-c2ccc(F)cc2)cc1` here?
**A.** The growth was 80.5%.

**Q.** Which growth does the source give for `O=C(NNc1ccccc1)n1c(=O)c2ccccc2c(=O)n1-c1ccccc1` here?
**A.** Its growth is 96.4%.

**Q.** With `Cc1nc(Nc2ccccn2)sc1C(=O)CC(SCC(=O)Nc1ccc(Cl)cc1)c1ccccc1F` (stereo not drawn) as the compound, how does the growth read?
**A.** Its growth is 20.4%.

**Q.** Which growth does the source give for `O=c1onc(-c2cc3ccccc3nc2Cl)n1-c1cccc2ccccc12` here?
**A.** The growth was 61.8%.

**Q.** `N#Cc1c(-c2cccc(Cl)c2Cl)cc(-c2c[nH]c3ccccc23)[nH]c1=O` was tested. Which growth did it give?
**A.** Its growth is 71%.

**Q.** With `CC(=O)OC[C@@]1(C)C2CC[C@]3(C)C(CC=C4C5CC(C)(C)CC[C@]5(C(=O)Nc5ccc(Br)cc5)CC[C@]43C)[C@@]2(C)C[C@@H](OC(C)=O)[C@@H]1OC(C)=O` (stereo partly drawn) as the compound, how does the growth read?
**A.** Its growth is 57.3%.

**Q.** Which growth does the source give for `Cc1cc(C)cc(NC(=O)Cn2cc(COn3nnc4ccccc43)nn2)c1` here?
**A.** Its growth is 104%.

**Q.** With `CC(=O)Nc1cccc(Nc2nc(NCc3ccccc3)c3ccccc3n2)c1` as the compound, how does the growth read?
**A.** The growth was -94.1% (active).

**Q.** How did the growth turn out when `Clc1cccc(Cl)c1/C=C/c1cc(/C=C/c2ccc(Br)cc2)c2ccccc2n1` was run?
**A.** Its growth is 96.6%.

**Q.** With `Cn1cc(-c2cc3nc(-c4cn(C)c5ncc(Br)cc45)cc(N)n3n2)c2ccccc21` as the compound, how does the growth read?
**A.** The growth was -23.8% (active).

**Q.** Which growth does the source give for `N#Cc1c(-c2ccccc2Cl)cc(-c2c[nH]c3ccccc23)[nH]c1=O` here?
**A.** Its growth is 78.5%.

tested on: OVCAR-3 ovarian; test: as above; details: 10 µM unless noted

**Q.** How did the growth turn out when `Cc1ccc(S(=O)(=O)c2nc(S(=O)(=O)c3ccc(C)cc3)c(N3CCC(O)CC3)s2)cc1` was run?
**A.** The growth was 72.9%.

**Q.** With `Cc1sc2c(c1C)C(c1ccc(Cl)cc1)=N[C@@H](CC(=O)NCCCCCNC(=O)COc1ccc(C3CCC(=O)NC3=O)cc1)c1nnc(C)n1-2` (stereo partly drawn) as the compound, how does the growth read?
**A.** The growth was 44.7%.

**Q.** How did the growth turn out when `COc1ccc2c(c1)C(=N/N=C(\C)c1ccc(OC)c(S(N)(=O)=O)c1)C(=O)N2` was run?
**A.** Its growth is 106%.

**Q.** With `COc1cc2oc(-c3cccc(C(=O)Nc4ccc(Cl)cc4)c3)cc(=O)c2c(OCCNC(=O)[C@H](CCC(=O)OC(C)(C)C)NC(=O)OC(C)(C)C)c1OC` as the compound, how does the growth read?
**A.** The growth was 110%.

**Q.** For `COc1ccc(-c2nc3cc(C)ccc3n2CC(=O)N=Nc2c(O)[nH]c3ccc(Cl)cc23)cc1`, which growth is on record?
**A.** The growth was -13.8% (active).

**Q.** For `C=CC[N+](C)(C)CCn1c2ccccc2c2nc3cc(C)c(C)cc3nc21`, which growth is on record?
**A.** The growth was 96.4%.

**Q.** For `O=C(c1ccc(OCCN2CCOCC2)cc1)C1[C@H](c2ccc(Cl)cc2)[C@@H](c2ccccc2)NC12C(=O)Nc1ccc(Br)cc12` (stereo partly drawn), which growth is on record?
**A.** Its growth is 29.5%.

**Q.** For `N#Cc1c(-c2ccc(Br)cc2)nc2n[nH]c(-c3ccc(Br)cc3)c2c1-c1ccc(F)cc1`, which growth is on record?
**A.** The growth was 106%.

**Q.** With `Cc1ccccc1[C@H]1C(C(=O)c2ccc(Cl)cc2)C2(N[C@@H]1c1ccccc1)C(=O)Nc1ccc(Cl)cc12` (stereo partly drawn) as the compound, how does the growth read?
**A.** Its growth is -52.4% (active).

**Q.** Which growth does the source give for `COc1cc(C2CC(c3cc(OC)c(OC)c(OC)c3)=NN2C(C)=O)ccc1OCc1ccccc1` (stereo not drawn) here?
**A.** Its growth is 41%.

**Q.** For `Cc1cccc(NC(=O)[C@]23CCC(C)(C)CC2C2=CCC4[C@@]5(C)C[C@@H](O)[C@H](O)[C@@](C)(CO)C5CC[C@@]4(C)[C@]2(C)CC3)c1` (stereo partly drawn), which growth is on record?
**A.** The growth was 41.3%.

**Q.** Which growth does the source give for `CC12CC[C@@H]3[C@]4(C)COC(c5cn[nH]c5-c5ccc(Cl)cc5)O[C@@H]4CC[C@@]3(C)[C@@H]1CC(C1=CCOC1=O)O2` (stereo partly drawn) here?
**A.** The growth was 42.6%.

**Q.** With `S=c1c2ccccc2nc2n1CCc1c-2[nH]c2ccccc12` as the compound, how does the growth read?
**A.** Its growth is 67.2%.

**Q.** Which growth does the source give for `CCCCSc1nc(NCCc2c[nH]c3ccccc23)c(C#N)c(-c2ccccc2)n1` here?
**A.** Its growth is 55.9%.

**Q.** With `CC(C)c1sc(NC(=O)c2cc(NC(=O)c3cc(NC(=O)c4cscn4)cn3C)cn2C)nc1C(=O)NCCCN(C)C` as the compound, how does the growth read?
**A.** The growth was 3.57% (active).

**Q.** Which growth does the source give for `CC(=O)Nc1ccc(-n2cnc3ccc(-c4ccc(O)cc4)cc32)cc1` here?
**A.** The growth was 54.3%.

**Q.** Which growth does the source give for `Cc1ccc(NCC(=O)Cn2cc(COc3ccc(C=Nc4cnc5ccccc5c4)cc3)nn2)cc1` here?
**A.** Its growth is 139%.

**Q.** Which growth does the source give for `Cc1ccc([C@H]2C(C(=O)c3ccc(Cl)cc3)C3(N[C@@H]2c2ccccc2)C(=O)Nc2ccc(Br)cc23)cc1` (stereo partly drawn) here?
**A.** Its growth is 64%.

**Q.** Which growth does the source give for `Cn1cc(-c2nnc(N)nc2-c2c[nH]c3ccc(Br)cc23)c2cc(Br)cnc21` here?
**A.** Its growth is 55.8%.

**Q.** With `O=C(c1ccccc1)c1ccc2nc(-c3ccc(F)cc3)[nH]c2c1` as the compound, how does the growth read?
**A.** The growth was 32.6%.

**Q.** Which growth does the source give for `COc1ccc(-c2nc(SCC(C)C)nc(NCCc3c[nH]c4ccccc34)c2C#N)cc1` here?
**A.** Its growth is 85.4%.

**Q.** Which growth does the source give for `S=C(Nc1ccccc1)Nc1ccc(OCc2nc3ccccc3[nH]2)cc1` here?
**A.** The growth was 29%.

**Q.** With `O=C(/C=C/Nc1ccc(Cl)cc1)c1ccc2c(c1)Nc1ccccc1S2` as the compound, how does the growth read?
**A.** The growth was 61.5%.

**Q.** With `COc1ccc(C(=O)/C=C/c2ccc(OCc3ccc(F)cc3)c(OC)c2)cc1OC` as the compound, how does the growth read?
**A.** Its growth is 18.2%.

**Q.** For `COc1c(F)ccc(C(=O)Nc2ccc3nc(NC(=O)C4CCCN(S(=O)(=O)c5cccc(C(F)(F)F)c5)C4)sc3c2)c1F` (stereo not drawn), which growth is on record?
**A.** The growth was 88.1%.

**Q.** For `Cn1cc(-c2cc(N)n3nc(-c4c[nH]c5ccccc45)cc3n2)c2cccnc21`, which growth is on record?
**A.** Its growth is 12.6%.

**Q.** Which growth does the source give for `Cc1ccc(C(=O)CSc2nc3ccc(C)cc3c(=O)n2-c2ccc(F)cc2)cc1` here?
**A.** The growth was 89.5%.

**Q.** Which growth does the source give for `O=C(NNc1ccccc1)n1c(=O)c2ccccc2c(=O)n1-c1ccccc1` here?
**A.** The growth was 104%.

**Q.** How did the growth turn out when `Cc1nc(Nc2ccccn2)sc1C(=O)CC(SCC(=O)Nc1ccc(Cl)cc1)c1ccccc1F` (stereo not drawn) was run?
**A.** Its growth is -13.5% (active).

**Q.** `O=c1onc(-c2cc3ccccc3nc2Cl)n1-c1cccc2ccccc12` was tested. Which growth did it give?
**A.** The growth was 64%.

**Q.** With `N#Cc1c(-c2cccc(Cl)c2Cl)cc(-c2c[nH]c3ccccc23)[nH]c1=O` as the compound, how does the growth read?
**A.** The growth was 86.1%.

**Q.** How did the growth turn out when `CC(=O)OC[C@@]1(C)C2CC[C@]3(C)C(CC=C4C5CC(C)(C)CC[C@]5(C(=O)Nc5ccc(Br)cc5)CC[C@]43C)[C@@]2(C)C[C@@H](OC(C)=O)[C@@H]1OC(C)=O` (stereo partly drawn) was run?
**A.** Its growth is 45%.

**Q.** How did the growth turn out when `Cc1cc(C)cc(NC(=O)Cn2cc(COn3nnc4ccccc43)nn2)c1` was run?
**A.** Its growth is 129%.

**Q.** For `CC(=O)Nc1cccc(Nc2nc(NCc3ccccc3)c3ccccc3n2)c1`, which growth is on record?
**A.** The growth was -79.3% (active).

**Q.** Which growth does the source give for `Clc1cccc(Cl)c1/C=C/c1cc(/C=C/c2ccc(Br)cc2)c2ccccc2n1` here?
**A.** The growth was 111%.

**Q.** `Cn1cc(-c2cc3nc(-c4cn(C)c5ncc(Br)cc45)cc(N)n3n2)c2ccccc21` was tested. Which growth did it give?
**A.** The growth was -18.5% (active).

**Q.** How did the growth turn out when `N#Cc1c(-c2ccccc2Cl)cc(-c2c[nH]c3ccccc23)[nH]c1=O` was run?
**A.** The growth was 93.8%.

Reference: PubChem BioAssay (NCI)
